Shown are actives, neighbours in structure and some others; about 2.8% of the full set was active somewhere.
PME-1 inh: blocks human protein phosphatase methylesterase 1. recombinant PME-1, FP-Rh probe fluorescence polarization. 320,000 compounds, 0.53% hits. Q9Y570. inhibition, % at 5.9 µM;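 active = inhibition above the campaign mean of all compounds plus 3 SD, cut at about 26% in these data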;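 note: competitive labeling of PME-1 active site by serine hydrolase directed probe; 0% = PME-1 with DMSO and 100% = wells lacking PME-1 enzyme; inhibitors block probe labeling so polarization falls and inhibition rises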
Target sequence (Q9Y570 whole entry, looked up): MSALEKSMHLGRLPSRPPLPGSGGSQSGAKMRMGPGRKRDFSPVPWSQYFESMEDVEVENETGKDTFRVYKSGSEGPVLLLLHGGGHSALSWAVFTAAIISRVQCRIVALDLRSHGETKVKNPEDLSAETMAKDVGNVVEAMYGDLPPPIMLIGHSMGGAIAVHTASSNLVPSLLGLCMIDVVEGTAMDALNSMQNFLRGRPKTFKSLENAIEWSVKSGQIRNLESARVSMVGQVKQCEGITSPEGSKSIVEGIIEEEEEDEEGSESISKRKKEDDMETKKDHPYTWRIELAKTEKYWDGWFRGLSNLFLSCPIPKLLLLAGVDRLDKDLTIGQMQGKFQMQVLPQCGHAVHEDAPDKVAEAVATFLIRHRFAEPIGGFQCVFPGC
pPAFAH inh: pPAFAH (human) enzyme inhibition | AID 463082 | 330,000 compounds, 1.5% hits | Q13093 | recombinant pPAFAH, FP-rhodamine probe fluorescence polarization | inhibition, % at 3.39 µM;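 active = inhibition above the mean inhibition across the screen plus 3 SD, cut at about 25% in these data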;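 note: inhibitors block binding of the rhodamine activity-based probe so polarization drops; 0% = enzyme with DMSO and 100% = wells lacking pPAFAH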
PAFAH1B2 inh: blocks human PAF acetylhydrolase 1b catalytic subunit 2. P68402. recombinant PAFAH1B2, FP-rhodamine activity probe, fluorescence polarization. inhibition, % at 3.39 µM. 340,000 compounds, 1.2% hits. AID 492953;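 active = inhibition above the mean of all tested compounds plus 3 SD, cut at about 24% in these data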;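 note: 0% = enzyme with DMSO and 100% = wells lacking PAFAH1B2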
Target sequence (P68402 whole entry, looked up): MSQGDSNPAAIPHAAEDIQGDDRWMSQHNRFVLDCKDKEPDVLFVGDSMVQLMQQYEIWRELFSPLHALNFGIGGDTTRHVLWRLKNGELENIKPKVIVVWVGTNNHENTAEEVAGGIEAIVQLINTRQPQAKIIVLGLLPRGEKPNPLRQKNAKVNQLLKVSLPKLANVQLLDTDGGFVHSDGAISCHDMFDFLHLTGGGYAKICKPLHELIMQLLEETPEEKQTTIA
Fam108B counter: blocks mouse Fam108B hydrolase in RBBP9 counter-screen | recombinant Fam108B, FP-Rh probe fluorescence polarization | inhibition, % at 9.51 µM | 300,000 compounds, 0.33% hits | AID 1947;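 active = inhibition above the screen mean inhibition plus 3 SD, computed separately per campaign, cut at about 18% in these data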;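 note: inhibitors lower polarization as less probe binds the enzyme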
PAFAH2 FP inh: inhibitors of human PAFAH2; AID 492956; recombinant PAFAH2, FP-rhodamine activity probe, fluorescence polarization; Q99487; inhibition, % at 3.39 µM; 340,000 compounds, 0.99% hits;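 active = inhibition above the mean over all tested compounds plus 3 SD, cut at about 30% in these data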;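 note: inhibitors block probe labeling of enzyme so polarization drops; 0% = enzyme with DMSO and 100% = wells lacking PAFAH2 protein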
PAFAH1B3 FP inh: PAFAH1B3 (human) inhibition | Q15102 | recombinant PAFAH1B3, FP-rhodamine probe, fluorescence polarization | inhibition, % at 3.39 µM | 340,000 compounds, 0.28% hits | AID 492972;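 active = inhibition above the screen-wide average of all tested compounds plus 3 SD, cut at about 25% in these data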;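 note: 0% = enzyme with DMSO only and 100% = wells lacking PAFAH1B3 protein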
The depositor's hits bear a star; x = no result shown.

SMILES	PME-1 inh	pPAFAH inh	PAFAH1B2 inh	Fam108B counter	PAFAH2 FP inh	PAFAH1B3 FP inh
COc1ccccc1OC(C)C(=O)Nc1ccccc1C(=O)NCC1CCCO1 (stereo not drawn)	0	1	0	5	1	2
O=C(O)CC1Cc2ccccc2C1C(=O)O (stereo not drawn)	x	x	7	x	11	4
Cc1ccc(NC(=O)CSc2sc3c(O)cc(=O)[nH]c3c2C#N)c(F)c1	-12	31*	7	2	15	13
CCCCc1ccc(S(=O)(=O)NCCCN2CCCC2=O)cc1	9	28*	8	3	4	4
Cc1nnc(NC(=O)CCSc2ccccc2)s1	8	-1	27*	-2	0	13
CCC(=O)N1CCc2cc(S(=O)(=O)NCCc3ccc(S(N)(=O)=O)cc3)ccc21	3	1	9	1	4	4
CC(C(=O)Nc1ccc(O)cc1C(=O)O)N1C(=O)/C(=C\c2cccs2)SC1=S (stereo not drawn)	8	28*	8	6	22	8
COc1ccc(C(=O)OCC(=O)c2ccc(Br)s2)c(OC)c1	-2	6	-1	-2	30*	0
CCc1nnc(NS(=O)(=O)c2ccc(NC(=O)c3ccccc3O)cc2)s1	-4	-4	4	6	5	8
COC(=O)\C(C(C)=O)=C(/C=C/C=C/C=C/N(C)C)N(C)C	-9	32*	-4	1	-2	-5
O=C(O)c1cccc(S(=O)(=O)Nc2ccc3oc(=O)sc3c2)c1	0	4	27*	6	-4	7
Cc1cccc(NC(=O)C2CCN(S(=O)(=O)c3ccc(Cl)cc3)CC2)n1	2	4	29*	0	3	2
O=C(CSc1ncccn1)Nc1ncc(C(F)(F)F)cc1Cl	2	0	6	-2	4	6
COc1ccc(S(=O)(=O)Nc2cccc3c2O[C@@H](CN(C)Cc2ccc(C(=O)O)cc2)[C@@H](C)CN([C@H](C)CO)C3=O)cc1	x	0	5	x	14	11
CN(CC(=O)Nc1ccc(N2CCOCC2)cc1)C(=O)CSc1ccc(F)cc1	4	4	4	1	7	-1
COc1cc(N/N=C(\C)c2ccc(O)c(C)c2)nc(-c2ccccc2)n1	30*	8	2	4	12	9
O=C1OC(c2ccco2)=N/C1=C\c1ccc(-c2cccc(C(F)(F)F)c2)o1	0	27*	1	4	10	3
COc1cc(Cl)c(C)cc1NC(=O)CSc1ccc(C)cc1	-3	0	34*	-2	-4	3
O=C(Cc1ccccc1)NC(C(=O)O)C(O)c1ccc([N+](=O)[O-])cc1 (stereo not drawn)	-3	5	15	2	-4	4
O=C(O)C1(c2ccccc2)CCN(S(=O)(=O)c2ccc(F)c(F)c2)CC1	-3	-2	27*	-1	-10	5
CCOC(=O)c1c(NC(=O)/C=C/C(=O)O)sc(C)c1-c1ccc(F)cc1	-3	26*	9	3	6	0
CC(C)CSc1nc2c(c(=O)[nH]c(=O)n2C)n1CCc1ccccc1	6	5	4	6	-3	1
O=C(O)c1cccc(Cn2c(Cl)c(/C=N/NC(=O)c3cc4ccccc4cc3O)sc2=O)c1	-3	33*	20	17	29	17
O=C1NC[C@@H](c2ccccc2)OC(=O)[C@@H](Cc2ccc(F)cc2)C/C=C\C[C@@H]1CC(=O)N(CCO)Cc1ccccc1	x	26*	64*	x	11	-3
CC(C)(C)NC(=O)C(=O)NNC(=O)COc1ccc(Br)cc1	-1	0	31*	3	1	3
SMILES	PME-1 inh	pPAFAH inh	PAFAH1B2 inh	Fam108B counter	PAFAH2 FP inh	PAFAH1B3 FP inh
O=C(Nc1cccnc1)c1ccc(S(=O)(=O)c2ccc(Cl)cc2)cc1	3	6	27*	-5	-6	4
CC(C)(C)c1cc(=O)[nH]c(SCc2ccccc2)n1	2	31*	21	-2	14	1
COC(=O)[C@@H](NC(=O)c1ccc2c(c1)S(=O)(=O)c1ccccc1C2=O)C(C)C	1	-1	-1	-2	-1	-3
O=S(=O)(Nc1ccc2c(c1)OCCO2)c1c(F)cccc1F	3	4	1	0	3	2
CCN(C(=O)c1ccc2c(=O)n3c(nc2c1)CCCCC3)c1ccccc1C	9	5	4	3	9	-1
O=C(CSc1ccccn1)C12CC3CC(CC(C3)C1)C2	-2	3	26*	-2	8	1
CC(C)(C)c1ccc(OCC(=O)N2CCN(c3ncccn3)CC2)cc1	2	26*	3	2	16	-4
C/C(=N/NC(=O)CN1CCN(S(=O)(=O)c2ccc(Br)cc2)CC1)c1ccco1	8	3	27*	-2	4	4
CC(C)c1nnc(NC(=O)CCC(=O)NC2CC2)s1	5	3	5	-2	-6	6
O=C(NCc1ccco1)c1cccc(S(=O)(=O)N2CCCC2)c1	x	x	-1	x	5	16
O=C(Nc1ccccc1)O[C@@H]1C[C@H]2CCC(=O)N3CC[C@@H](C1)[C@@H]23	8	2	x	-5	x	x
CCC(C)C(=O)Nc1nc(C)c(-c2csc(Nc3cc(OC)ccc3OC)n2)s1 (stereo not drawn)	15	32*	12	15	-5	16
Cc1nc(-c2ccc(F)cc2)c(CC(=O)N2CCN(S(=O)(=O)c3cccc(F)c3)CC2)s1	5	4	5	10	0	7
CC1=N/C(=C\c2ccccc2Cl)C(=O)O1	-4	5	6	-2	3	5
CC(=O)c1ccc(OCC(=O)OCC(=O)NCc2ccco2)cc1	1	9	0	x	6	7
O=C(C[C@@H]1C/C=C\C[C@@H](Cc2ccc(F)cc2)C(=O)OC[C@@H]2CCCN2C1=O)NCCO	x	0	47*	x	3	4
O=C(CCCn1cncn1)N1CCCC(Nc2ccc(F)cc2)C1 (stereo not drawn)	x	x	3	x	1	12
O=c1ccc(NS(=O)(=O)c2ccccc2)cn1Cc1ccc(Cl)c(Cl)c1	4	26*	15	1	5	9
Cc1ccc(N(CCC#N)C(=O)CSc2nnc3ccccn23)cc1	-9	-8	3	x	0	-4
O=C1CCC(=O)N1c1ccc(S(=O)(=O)Nc2ccc(Br)cc2)cc1	6	33*	6	3	-10	-4
Cc1cc(=O)[nH]c(SCC(=O)Nc2nonc2C)n1	-1	3	-2	2	-2	-1
